Reference: the supplement of paper PMC10338343
± gives the standard deviation.

Each sequence was assayed on MILI (PIWIL2) piRISC loaded with piRNA #1 (26 nt) (assay: pre-steady-state target cleavage rate (min^-1); guide: piRNA #1 5'p-UGAGGUAGUAGGUUGUAUAGUAUCCA; MIWI and MILI are mouse PIWI proteins and EfPiwi is from a freshwater sponge; tags in brackets are library labels; higher = faster piRNA-guided slicing of the target). Conditions: auxiliary factor: 500 nM mouse GTSF1.
Method in brief: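 The pre-steady-state cleavage rate was obtained by Cleave-'n-Seq with a burst-and-steady-state fit. A transcribed, DNA-blocked target RNA library (0.1 nM) was mixed with 1 nM active affinity-purified piRISC carrying one synthetic guide, with or without 500 nM GTSF1 partner protein, in HEPES–potassium acetate buffer at 33 °C for 0–8 or 0–960 min. Uncleaved targets were sequenced and normalised to depth and to weakly complementary targets, with three trials pooled and k3 capped at 0.0001 min^-1.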
GGAGACCUUACUAUACAAGCUACUACGUCA was tested, and the “pre-steady-state target cleavage rate” value was 0.203 ± 0.029. In the case of GGAGACCUAUGUAUAUCAACCUACUACCUCA, the “pre-steady-state target cleavage rate” value is reported as 0.00312 ± 0.0027. With GGAGACCAUACUAAACAUCCUACUACCUCA the “pre-steady-state target cleavage rate” value was 0.272 ± 0.022. In the case of GGAGACCUAUCUAUACAACCUACUUCCUGA, the “pre-steady-state target cleavage rate” value is reported as 0.0608 ± 0.018. With GGAGACCUAUCUAUACUACCUACUACCACA the “pre-steady-state target cleavage rate” value was 0.117 ± 0.015. In the case of GGAGACCUAACUUAUCAACCUACUACCUCA, the “pre-steady-state target cleavage rate” value is reported as 0.0153 ± 0.0078. With GGAGACCUAUCAAUACAAGCUACUACCUCA the “pre-steady-state target cleavage rate” value was 0.108 ± 0.013. With GGAGACCUAUGAAUACAACGUACUACCUGA the “pre-steady-state target cleavage rate” value was 0.00311 ± 0.0023. GGAGACCUAUGAUAACAAGCUAGUACCUCA was tested, and the “pre-steady-state target cleavage rate” value was 0.00508 ± 0.0032. For GGAGACCUUACUAUACUACCUAGUACCUCA, the “pre-steady-state target cleavage rate” value was 0.035 ± 0.0072. GGAGACCUAUGUACACAACCUACUACCUCA was tested, and the “pre-steady-state target cleavage rate” value was 0.0498 ± 0.0086. In the case of GGAGACCAUACUAUAAACCUACUACCUCA, the “pre-steady-state target cleavage rate” value is reported as 0.0199 ± 0.0046. GGAGACCUAUGAUAUGUACCUAGUACCUCA was tested, and the “pre-steady-state target cleavage rate” value was < 0.0001. For GGAGACCUAUGAUAUCAAACUACUACCUCA, the “pre-steady-state target cleavage rate” value was 0.00495 ± 0.0026. GGAGACCUAUGAUAUGUAUCCUACUACCUCA was tested, and the “pre-steady-state target cleavage rate” value was 0.0082 ± 0.0021. For GGAGACCUAUGAUUACUACCUACUAGCUCA, the “pre-steady-state target cleavage rate” value was 0.0036 ± 0.0032. In the case of GGAGACGUUACUAUUCAACCUACUACCUCA, the “pre-steady-state target cleavage rate” value is reported as 0.168 ± 0.011. For GGAGACCUAACUAUAGAAGCUACUACCUCA, the “pre-steady-state target cleavage rate” value was 0.156 ± 0.029. With GGAGACCUUACUAUACAUCCUACUACCUGA the “pre-steady-state target cleavage rate” value was 0.195 ± 0.033. GGAGACCUAUGAAUACCACCUACUACCUCA was tested, and the “pre-steady-state target cleavage rate” value was 0.00372 ± 0.0036. With GGAGACCUAACUUUAGAACCUACUACCUCA the “pre-steady-state target cleavage rate” value was 0.129 ± 0.023. With GGAGACCUAUGAUAUGUUGCUAGAACCUCA the “pre-steady-state target cleavage rate” value was < 0.0001. GGAGACCUAUGAUAACAACCUACUACCUUA was tested, and the “pre-steady-state target cleavage rate” value was 0.00415 ± 0.003. GGAGACCUAUGAAUACAACCUACUAUCUCA was tested, and the “pre-steady-state target cleavage rate” value was 0.00527 ± 0.0017. GGAGACCUAUCUAUACAACCUACAUCCUCA was tested, and the “pre-steady-state target cleavage rate” value was 0.0186 ± 0.0046. In the case of GGAGACCUAUGAUAUGUUCCUAUCUACCUCA, the “pre-steady-state target cleavage rate” value is reported as < 0.0001. In the case of GGAGACCUAUCAAUAGAACCUACUACCUCA, the “pre-steady-state target cleavage rate” value is reported as 0.0159 ± 0.0039. In the case of GGAGACGAUACUAAUGAACCUACUACCUCA, the “pre-steady-state target cleavage rate” value is reported as 0.0821 ± 0.011. For GGAGACCUAUGUAUACAAUCUACUACCUCA, the “pre-steady-state target cleavage rate” value was 0.0642 ± 0.011. For GGAGACCUAUGUAUACUUGCUACUACCUCA, the “pre-steady-state target cleavage rate” value was 0.00505 ± 0.0014. GGAGACGAUACAAUACAACGUACUACCUCA was tested, and the “pre-steady-state target cleavage rate” value was 0.0185 ± 0.0029. For GGAGACCUUACUAUACAACCUUCUUCCUCA, the “pre-steady-state target cleavage rate” value was 0.00391 ± 0.0031. GGAGACCUAUCUAUACAUCCUACUAGCUCA was tested, and the “pre-steady-state target cleavage rate” value was 0.125 ± 0.019. For GGAGACCUAACAAUACAAGCUACUACCUCA, the “pre-steady-state target cleavage rate” value was 0.22 ± 0.029. With GGAGAGGAUACUAAAGAACCUACUACCUCA the “pre-steady-state target cleavage rate” value was 0.179 ± 0.0099. In the case of GGAGACCUAUGAUAUGACCUACUACCUCA, the “pre-steady-state target cleavage rate” value is reported as 0.0053 ± 0.0031. For GGAGACCUAACUGAUACAACCUACUACCUCA, the “pre-steady-state target cleavage rate” value was 0.183 ± 0.045. With GGAGACGUUACUAUAGAACCUACUACCUCA the “pre-steady-state target cleavage rate” value was 0.154 ± 0.014. In the case of GGAGACCUAUGAUAACCAACCUACUACCUCA, the “pre-steady-state target cleavage rate” value is reported as 0.00371 ± 0.0025.
